RecA splice inh – blocks M. tuberculosis RecA intein splicing; inhibition, % (test concentration not listed); cell-free RecA intein splicing, fluorescence; 290,000 tested, 0.75% active; in the data active means inhibition above about 30%;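 further: 0% = vehicle wells and 100% = reference inhibitor control wells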
Mtb UGM inh – inhibitors of M. tuberculosis UDP-galactopyranose mutase | 320,000 tested, 0.06% active | purified UGM, fluorescence polarization probe displacement | inhibition, % at 10 µM; in the data active means inhibition above about 10%, passing the limit was not always enough
BH1578 lux ind – quorum light induction in luxS cqsA deficient V. cholerae | AID 588436 | 350,000 tested, 0.16% active | activation, % at 18.7 µM | V. cholerae BH1578 lux reporter, luminescence, 6 h; in the data active means activation mostly above about 9.7%, no sharp cut-off
GDH-TPI counter – GDH-TPI coupled enzyme inhibition counter-screen; GDH-TPI coupled enzyme counterscreen, NADH absorbance; inhibition, % at 4.8 µM; 360,000 tested, 1.2% active; in the data active means inhibition above about 30%;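 further: 0% = DMSO wells and 100% = wells lacking the enzyme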
Rv3671c protease – inhibitors of M. tuberculosis serine protease Rv3671c; inhibition, % at 5.96 µM; 320,000 tested, 0.048% active; in the data active means inhibition above about 38%;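 further: extracellular domain of Rv3671c used as enzyme; 0% = enzyme with DMSO and 100% = no enzyme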
Target sequence (P9WHR9 whole entry, looked up, the tested form may be a part): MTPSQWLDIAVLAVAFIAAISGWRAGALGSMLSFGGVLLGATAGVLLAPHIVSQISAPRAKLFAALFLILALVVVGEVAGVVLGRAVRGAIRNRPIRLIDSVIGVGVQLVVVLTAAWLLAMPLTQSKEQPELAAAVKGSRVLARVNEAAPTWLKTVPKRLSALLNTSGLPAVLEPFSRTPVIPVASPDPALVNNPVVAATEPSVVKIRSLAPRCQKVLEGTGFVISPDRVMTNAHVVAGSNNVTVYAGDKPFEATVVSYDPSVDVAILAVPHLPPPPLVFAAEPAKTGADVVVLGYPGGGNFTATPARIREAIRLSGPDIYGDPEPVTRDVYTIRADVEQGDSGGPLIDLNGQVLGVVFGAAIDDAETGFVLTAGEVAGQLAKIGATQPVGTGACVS
Mtb FBA inh – inhibits M. tuberculosis FBA enzyme | purified M. tuberculosis FBA, fluorescence read-out | 360,000 tested, 2.3% active | inhibition, % at 1 µM; in the data active means inhibition above about 27%;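 further: 0% = vehicle and 100% = reference inhibitor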
Active calls of the source: *; i = inactive; · = not tested or not shown; + = active, no number. Compounds with a hit are over-represented: about 4.1% of the library has one in this group of screens.

SMILES | RecA splice inh | Mtb UGM inh | BH1578 lux ind | GDH-TPI counter | Rv3671c protease | Mtb FBA inh
O=c1/c(=C\c2ccc(F)cc2)sc2n1CCCN=2 | · | 1 | -6 | 33* | 3 | 0
Nc1nc(N2C(=O)C3CC=CCC3C2=O)nn1-c1ccccc1 (centres undefined) | -4 | -3 | -2 | 12 | 7 | 3
COc1ccccc1-c1nnc(NC(=O)c2ccc(S(=O)(=O)N(C)C)cc2)o1 | 2 | -2 | -1 | 34* | -20 | -2
O=C(N/N=C/C=C/c1ccco1)c1cnccn1 | 7 | 2 | -1 | 16 | -12 | -4
CCN=C1S/C(=C\c2ccc(-c3cccc(C(=O)O)c3)o2)C(=O)N1CC | -23 | 2 | i | 5 | -6 | 5
O=C(N/N=C/c1c[nH]c2ccc(Br)cc12)C1CC1 | 0 | -1 | 0 | 32* | -4 | 10
O=C(CSc1nnc(NC(=O)c2c(F)cccc2F)s1)NC1CCCC1 | -2 | 1 | 0 | -7 | -5 | -1
Cc1ccc(-c2cc(C(F)(F)F)c(C#N)c(=O)[nH]2)cc1 | -25 | 2 | 1 | 17 | -7 | 139*
Cc1ccc(-c2nc3nc4ccccc4nc3n2Cc2ccco2)cc1 | 3 | 0 | i | 46* | -1 | 14
Cc1ccc(S(=O)(=O)Nc2cccc(-c3ccc(N4CCCCCC4)nn3)c2)cc1 | 10 | -1 | i | 4 | -83 | 0
O=C(O)c1cccc(Nc2c3ccccc3nc3ccccc23)c1 | -72 | 0 | 0 | 0 | -2 | 124*
COc1cc(OC)cc(-c2c(C#Cc3ccsc3)c3cc(-c4ccc5c(c4)OCO5)ccc3n2C)c1 | · | 0 | 0 | 39* | -2 | 11
CCC(C(=O)NCCC(C)C)n1ccc2cc(S(=O)(=O)N3CCCCC3)ccc21 (centres undefined) | 5 | -2 | -5 | -7 | -24 | -1
CC(OC(=O)CNC(=O)c1ccccc1)C(=O)Nc1ccc(S(=O)(=O)N2CCOCC2)cc1 (centres undefined) | · | · | 4 | 8 | · | 5
COC(=O)c1sc2cc(C(F)(F)F)cnc2c1-c1ccccn1 | · | -1 | 0 | 10 | -2 | 2
CC[C@H](C)[C@H](NC(=O)CNC(=O)COc1cc2c(c3oc(=O)cc(C)c13)CCC(C)(C)O2)C(=O)O | 0 | -2 | i | -2 | -3 | +
CSc1cnc2c(=O)n(C)c(=O)[nH]c2n1 | -12 | 1 | 0 | 23 | 18 | 130*
O=C(c1cc(-c2cccc(Cl)c2)nc2ccccc12)N1CCN(c2ccccn2)CC1 | 14 | -2 | 1 | 2 | -7 | -1
Cc1c(Cc2ccccc2)c(=O)oc2cc(OCC(=O)c3ccccc3)ccc12 | -2 | 0 | 0 | -3 | -6 | 11
Cc1cc(/C=N\NC(=O)c2cccs2)c(C)n1-c1ccc2ncccc2c1 | 6 | 0 | i | 37* | 5 | 0
CC1=C(C(=O)OCCC#N)C(c2cc3c(cc2Br)OCO3)NC(=O)N1 (centres undefined) | · | -1 | i | 18 | -5 | 1
Cc1cccc(NC(=O)/C(C#N)=C/c2ccc[nH]2)c1C | -3 | -1 | 1 | 25 | · | -2
COc1ccc(CN(C)C(=O)COc2cccc(-n3cnnn3)c2)cc1OC | · | 0 | i | 6 | 6 | -3
COc1ccc(-c2c(C#Cc3ccsc3)c3cc(-c4ccc5c(c4)OCCO5)ccc3n2C)cc1 | · | 1 | -1 | 42* | -2 | 19
COc1cc(/C=N/NC(=O)c2cc3c(ccc4ccccc43)o2)cc(OC)c1O | -7 | -2 | -11 | 49* | 9 | 5
SMILES | RecA splice inh | Mtb UGM inh | BH1578 lux ind | GDH-TPI counter | Rv3671c protease | Mtb FBA inh
COc1ccc2oc(=O)c(C(=O)Oc3ccc(NC(C)=O)cc3)cc2c1 | -10 | 2 | i | 18 | 13 | 31*
Cc1ccc(NC(=O)CSc2cn[nH]n2)cc1 | 0 | 0 | -1 | -2 | -8 | 2
COc1ccc(-c2coc3cc(OC4OC(CO)C(O)C(O)C4O)ccc3c2=O)cc1 (centres undefined) | 0 | -1 | i | 4 | 2 | 5
COc1cccc(Oc2c(C)oc3c(CN4CCCC4)c(O)ccc3c2=O)c1 | -4 | 0 | i | 23 | -3 | 173*
O=C(Nc1cccnc1)c1cc2c(ccc3ccccc32)o1 | -1 | -3 | -5 | 32* | -30 | 0
O=C(NCc1ccccc1)c1cc(C2CCCCN2C(=O)c2ccccc2)on1 (centres undefined) | · | · | -2 | 10 | · | -1
COc1cc(/C=C/c2sc3ccccc3[n+]2CCCS(=O)(=O)[O-])ccc1O | 36* | -2 | 0 | 8 | -348 | -13
CCCCN1C(=O)C(CC(=O)NCCCCc2ccccc2)CC(C(=O)N(C(C)C)C(C)C)=C1C (centres undefined) | · | · | 2 | -4 | · | 0
Cc1cc2oc(=O)cc(CN3CCOCC3)c2cc1C(C)C | · | -2 | 0 | 0 | -8 | -2
Cn1ncc(Cl)c1C(=O)N1CCN(C23CC4CC(CC(C4)C2)C3)CC1 | 0 | 3 | i | 3 | 2 | 3
CC(C)(C)C1CCc2c(sc3nc(SCC(=O)O)nc(N)c23)C1 (centres undefined) | 3 | 0 | -1 | -4 | -4 | 3
COc1ccc2c(C)c(CC(=O)N3C[C@H]4C[C@@H](C3)c3cccc(=O)n3C4)c(=O)oc2c1C | -3 | -3 | 0 | 14 | 6 | 134*
C=CCOc1ccc(/C=C2\SC(N3CCCCC3)=NC2=O)cc1 | 4 | -1 | 0 | 38* | 1 | 1
COc1ccc(CNC(=O)CC[C@H]2O[C@@H](n3cc(C)c(=O)[nH]c3=O)C[C@@H]2O)cc1 | · | · | · | · | · | 0
CC(=O)c1cccc(CN2CCC(C(=O)Nc3cccc(-c4ccn[nH]4)c3)CC2)c1 | 0 | 1 | i | 12 | -20 | -3
N#Cc1cccc(-c2csc(C(O)(c3ccccc3)C(F)(F)F)n2)c1 (centres undefined) | · | · | 0 | 10 | · | 1
CCn1c(=S)sc2c(=O)[nH]c(SCC(=O)Nc3cc(OC)ccc3OC)nc21 | -5 | -4 | 0 | 34* | -2 | -2
COc1ccc(NC(=O)C[C@H]2C(=O)N(c3ccccc3)C[C@@H]2C)cc1 | · | · | 0 | 0 | · | -2
COCCNC(=S)N/N=C/c1ccc(OCc2ccc(C(=O)OC)cc2)cc1 | 1 | -2 | 0 | 20 | -7 | -2
Cc1cc(=O)[nH]c(N/N=C/c2ccccc2C(F)(F)F)n1 | 0 | 0 | 0 | 4 | -8 | -3
COc1ccc(/C=N/NC(=O)c2ccc(O)cc2O)cc1CSc1ccccn1 | 4 | -1 | 2 | 38* | -2 | -1
CCc1cc2c(=O)c(-c3nc4ccccc4[nH]3)coc2c(CN2CCCCC2)c1O | 1 | -2 | 0 | 3 | 1 | 2
COc1ccc(-c2nnc3ccc(SCC(=O)N4CCCC4)nn23)cc1 | -2 | -2 | 0 | 7 | 8 | 4
COc1cc(/C=C/C(=O)c2ccc3c(c2)OCCO3)cc(OC)c1OC | 4 | 0 | i | 37* | 2 | -3
O=[N+]([O-])c1ccc(Cl)c(/C=N/Nc2nc(N3CCOCC3)nc(N3CCOCC3)n2)c1 | -2 | -5 | -3 | 9 | -1 | -1
CC1CN(C(=O)/C=C/c2ccc3c(c2)OCO3)CC(C)O1 (centres undefined) | 5 | 3 | 0 | 35* | 2 | 9
CC(C)n1c(O)c(N=NC(=O)CNC(=O)CCc2ccccc2)c2ccccc21 | 0 | -2 | 0 | 31* | -45 | -2
N#CCc1ccc(-c2cccc3nccn23)cc1 | · | · | 0 | 8 | · | +

High-throughput results as filed in PubChem BioAssay.
